# High-throughput results deposited in PubChem by several laboratories.
# This is a sample that favours compounds with a hit; in the whole collection about 2.2% have one here.
# LGR2 inh: Drosophila LGR2 receptor signaling inhibition; HEK293 LGR2, CRE-luciferase, bursicon-stimulated, 4 h; inhibition, % at 9.99 µM; 380,000 compounds, 0.35% hits; AID 720647;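 active = drop in luminescence signal, shown as inhibition above about 50% in the replicate tests, limit read from the data, passing the limit was not always enough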;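 note: agonist challenge used bursicon conditioned medium at about half maximal strength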
# HSP90 inh: inhibitors of HSP90 luciferase refolding in rabbit reticulocyte lysate; luciferase refolding luminescence, 3 h; inhibition, % at 5.6 µM; 290,000 compounds, 0.91% hits;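 active = inhibition above the screen-wide mean plus 3 SD, computed separately per campaign, cut at about 16% in these data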;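 note: 0% = DMSO wells and 100% = 60 µM geldanamycin wells; inhibitors lower the luminescence because luciferase stays unfolded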
# TROY signal inh: inhibitors of TROY-dependent NF-kB signaling; Q293 LMP1-TROYcd NF-kB luciferase reporter, 4 h; inhibition, % at 10 µM; 360,000 compounds, 0.98% hits;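 active = compounds whose plate-normalised and pattern-corrected inhibition of the luciferase reporter signal at the single screening dose is 50% or more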
# TWEAK-Fn14 inh: TWEAK-Fn14 signaling inhibition; 360,000 compounds, 2% hits; TWEAK-stimulated Fn14 reporter cells, luciferase luminescence, 8 h; inhibition, % at 10 µM; in the data active = inhibition above about 50%
# The depositor's hits bear a star; . = no result shown.
SMILES,LGR2 inh,HSP90 inh,TROY signal inh,TWEAK-Fn14 inh
O=[N+]([O-])c1ccc(NS(=O)(=O)c2ccc(Cl)c(Cl)c2)cc1,7.0,.,54.7*,44.0
O=C(Nc1ccc2c(c1)OCCO2)C1CCCN1C(=O)Nc1ccc(F)cc1 (stereo not drawn),4.1,1.3,32.0,59.5*
O=C(C1CCN(c2ncnc3c2nc2n3CCCCC2)CC1)N1CCN(c2cccc(Cl)c2)CC1,28.4,0.5,49.2,54.1*
Cn1c(=O)c(C(=O)Nc2ccccn2)c(O)c2ccccc21,.,-0.8,30.1,56.3*
COC(=O)c1ccc(NC(=O)CN2C(=O)c3ccccc3S2(=O)=O)cc1,4.6,6.9,17.3,28.4
CCOC(=O)CCSc1nc(C)c2cc(C)c(C)cc2n1,.,0.6,.,81.5*
O=C(Nc1ccc2c(c1)OCCO2)C1CCN(S(=O)(=O)c2cccs2)CC1,.,3.1,29.2,35.3
CCSc1nnc(NC(=O)c2cccc(S(=O)(=O)N(C)c3ccccc3)c2)s1,2.7,0.2,1.4,0.3
CCC(=O)N1[C@H](CO)[C@H](c2ccccc2)C12CN(C(=O)c1ccc(F)cc1)C2,9.0,.,.,.
O=C(COc1ccc(Cl)cc1Cl)Nc1ccc(Cl)cn1,18.1,8.0,4.2,54.3*
O=C(c1cccc(NS(=O)(=O)c2ccccc2)c1)N1CCCC1,4.7,-0.6,5.3,-1.1
CC(C)c1nc(NCCO)c(C#N)c2c1CCCC2,.,-0.5,50.9*,61.5*
COc1ccc(/C(C)=N/Nc2ccc(C(=O)O)cc2)cc1OC,-54.8,26.1*,20.4,18.9
CN(c1ccccc1)S(=O)(=O)c1ccc(NC(=O)c2ccccc2)cc1,-9.7,-4.0,10.6,17.6
Nc1nnnn1/N=C/c1ccccc1O,0.8,.,-7.6,-0.4
Clc1cccc(Cc2c(-c3ccco3)nc3ccc(Br)cn23)c1,.,.,6.2,46.4
CC[C@H](C)Cc1cn([C@@H](CCCCN)C(=O)NCCCCCCCCCCC(=O)N2CCNCC2)nn1,-8.8,.,-8.3,-1.5
COc1ccc(-n2ncc(Cl)c(Cl)c2=O)cc1,105.6*,-0.2,55.8*,97.7*
COc1ccc(CNC(=O)C2CC(=O)N(c3ccc(OCC(=O)N4CCCCC4)cc3)C2)cc1 (stereo not drawn),.,-4.1,57.9*,13.2
CC(C)CC(NC(N)=O)C(=O)Nc1ccc2c(c1)OCO2 (stereo not drawn),-22.3,-0.7,-27.4,-11.7
Cc1ccc2nc(N/N=C\c3ccc([N+](=O)[O-])o3)nc(-c3ccccc3)c2c1,.,0.1,-4.8,66.9*
COc1ccccc1CNC(=O)C[C@H]1CC[C@H]2[C@@H](COC[C@@H](O)CN2C(=O)Nc2ccc(F)cc2)O1,-14.7,.,.,.
C[C@H](CO)N1C[C@H](C)[C@H](CN(C)C(=O)Nc2ccc3c(c2)OCO3)Oc2ccc(NC(=O)Cc3ccccc3)cc2CC1=O,-3.8,.,.,.
CN(c1ccccc1)S(=O)(=O)c1cccc(NC(=O)c2cccc(C#N)c2)c1,8.6,.,46.2,41.6
COC(=O)c1ccc(NC(=O)c2cc3sccc3n2C)cc1,.,-3.8,-23.9,55.5*
SMILES,LGR2 inh,HSP90 inh,TROY signal inh,TWEAK-Fn14 inh
C[C@@H]1CCCCO[C@H](CN(C)C(=O)Nc2ccc3c(c2)OCO3)[C@@H](C)CN([C@@H](C)CO)C(=O)c2cc(NS(=O)(=O)c3cn(C)cn3)ccc2O1,11.8,.,.,.
C[C@@H]1CN([C@H](C)CO)C(=O)c2cc(-c3ccc(F)cc3)cnc2O[C@@H]1CN(C)C(=O)Nc1ccc(F)cc1,-2.0,.,.,.
Cc1c(C(=O)Nc2ccc(F)c(F)c2)oc2ccc(S(=O)(=O)N3CCCCC3)cc12,13.3,1.3,49.7,81.2*
CCO/N=C(\N)c1[nH]ncc1Br,-13.4,-0.7,-1.5,12.0
c1ccc(-c2cc3nc(NCC4CC4)nc(NCC4CCCCC4)c3s2)cc1,-35.2,.,15.1,56.0*
O=C(CN1C(=O)c2ccccc2S1(=O)=O)c1ccc(OC(F)F)cc1,.,0.1,82.3*,97.6*
COc1ccc(/C=C/C(=O)Nc2sc3c(c2C(=O)NCc2cccnc2)CCCC3)cc1,-12.6,-1.5,5.6,52.6*
C[C@@H]1CN([C@@H](C)CO)C(=O)CCCn2cc(nn2)CO[C@@H]1CN(C)C(=O)Nc1ccccc1F,-7.1,.,.,.
COc1ccc(/C=C/c2ccc3cccc(O)c3n2)c(OC)c1OC,-92.0,0.2,-44.2,81.3*
O=C(C[C@H]1CC[C@@H]2[C@H](COC[C@@H](O)CN2C(=O)Nc2ccc(C(F)(F)F)cc2)O1)NCC1CCCCC1,5.2,.,.,.
COc1ccc(NC(=O)Nc2ccc3c(c2)C(=O)N([C@@H](C)CO)C[C@@H](C)[C@H](CN(C)Cc2ccc4c(c2)OCO4)OCCCC[C@H](C)O3)cc1,12.0,.,.,.
COc1cc(OC)cc(C(=O)NNC(=O)c2ccccn2)c1,-13.2,-2.8,-4.5,-1.7
O=C(NCCN1C(=O)S/C(=C\c2ccc(Cl)c(Cl)c2)C1=O)C1COc2ccccc2O1 (stereo not drawn),6.1,-3.2,22.7,29.3
